Molecules are shown by their SMILES. “And” between values parts separate entries of the source, which are not always exact repeats. Equal entries are not always repeated. Compounds without any hit were thinned out: in the full panel of roughly 83,000, 20% have a hit.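 Interpretation: 100, growth as untreated; towards 0, rising growth inhibition; 0, no net growth; 0 to -100, cell death. Compounds scoring below 10 were considered active.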 Values without a mark were called inactive. The source made the active and inactive calls.

From PubChem BioAssay (NCI) come the findings set out here.

In the assay the test system is MDA-MB-468 breast. Kind of assay: NCI-60 one-dose screen, 48 h (100 = growth as untreated, 0 = no growth, -100 = all killed). The conditions noted are these: 10 µM unless noted.
Take `Cc1cc2nc(CO)[nH]c2cc1C`: the growth was 135%. The result for `COS(=O)(=O)CCN(CCOS(C)(=O)=O)S(C)(=O)=O` reads 104%; that for `CC1CCCN(CCCCOc2ccc(-c3ccc(C#N)cc3)cc2)C1` (stereo not given), 87.6%. Regarding `Cc1ccnc2c(OCc3ccccc3)cccc12`, the growth is 34.2%. `CCc1ccc(-c2ccc(=O)n(-c3ccc(S(N)(=O)=O)cc3)n2)cc1`: the growth was 7.89% (active). On to `CCc1ccc(OC(=O)CCl)cc1`, for which the growth was 116%. As to `O=C(NCCNc1nccc(-c2c(-c3cccc(O)c3)nc3sccn23)n1)c1ccccc1O`, the growth was 52%. For the compound `O=C(OCc1ccc2c(Cl)cc(Cl)c(O)c2n1)N1CCN(C(=O)c2cc3ccccc3[nH]2)CC1`, the growth is 10.3%.

As for `Cc1ccc(-c2csc3nc(C)c(CCCl)c(=O)n23)cc1`, the growth is 83.6%. Regarding `COc1cc(-c2nn(-c3cccc(NC(=O)CCN4CCN(Cc5ccccc5)CC4)c3)cc2-c2ccncc2)ccc1Cl`, the growth was 1.17% (active). As for `COc1cc(Nc2ncc(F)c(Nc3ccc4c(n3)NC(=O)C(C)(C)O4)n2)cc(OC)c1OC`, the growth is 27.7%.

As to `O=C1Nc2ccccc2/C1=C/c1ccc(CO)n1-c1ccc(Cl)cc1`, the growth is 27.8%. Regarding `O=C(O)c1cn(C2CC2)c2cc(N3CCN(C(=O)N4CCOCC4)CC3)c(F)cc2c1=O`, the growth is 103%. Turning to `CCOc1ccc(NC(=O)c2ccccc2-c2ccccc2C(=O)O)cc1`, the growth is 101%. The result for `COc1cc(/C=N/OC(=O)Nc2ccccc2)cc(OC)c1OC` reads 105%; that for `O=C(CCN1CCCCC1)c1ccc2ccccc2c1`, 92.1%. Take `Cc1cc(N)n(S(=O)(=O)c2oc(-c3ccccc3)nc2C#N)n1`: the growth is 72.9%. As to `COc1ccc(/C=C(/C)c2ccc3ccc(OC)cc3[o+]2)c(O)c1`, the growth is 67.7%. As for `C=C(C)[C@@H]1C[C@@H]2Cc3cc(Cl)ccc3N1O2`, the growth is 96%. On to `COc1cc2oc(-c3cccc(C(=O)Nc4ccc(C)cc4)c3)cc(=O)c2c(OC)c1OC`, for which the growth was 54.5%. `CC1(C)CC[C@]2(CO)CC[C@]3(C)[C@H](CC[C@@H]4[C@@]5(C)CCCNC(C)(C)[C@@H]5CC[C@]43C)[C@H]2[C@H]1O`: the growth was 71.3%. As to `CCN(CC)CCCNCc1cc(-c2ccccc2)nc2ccccc12`, the growth is 91.5%. On to `COc1ccc2c(c1)nc(N)c1c3cc(C)c(C)cc3cn21`, for which the growth was 48.3%.

On to `CCCN(CCC)CN(CCC)CCC`, for which the growth is 106%.

For `C#CC(F)(F)[C@]1(O)CC[C@H]2[C@@H]3CCC4=CC(=O)CCC4=C3[C@@H](c3ccc(C4CC4)cc3)C[C@@]21C`, the growth was 33.8%. Regarding `CCC1C(=O)COC1=O` (stereo not given), the growth is 103%. As for `COc1cccc(Nc2nc(NCCO)c3ccccc3n2)c1`, the growth is 75.7%.

As for `CCOc1ccc(-c2cnnn2-c2nonc2-n2cccc2)cc1`, the growth was 10.6%.

For `COc1cc2c(cc1-c1c(C)noc1C)ncc1nc(CN3CCOCC3)n([C@H](C)COC(F)F)c12`, the growth is 29.6%. Regarding `CN(C)CCOc1nc2c3cccnc3cc(-c3cccc(Cl)c3)c2c2ncccc12`, the growth is 2.18% (active).

`COc1cc(-c2[nH]ncc2Nc2ccc(Cl)cc2)cc(OC)c1OC`: the growth was 55.7%. Then `Oc1ccc(O)c(-c2ccccc2)c1`, with 33.2%; and `O=C(c1ccc(Cl)cc1)C(NCCO)c1ccc(Cl)cc1` (stereo not given), with 84.1% and 114%. With `O=C(/C=C/c1ccc(Cl)cc1)c1ccc(O)c(CN2CCN(c3cc4c(cc3F)c(=O)c(C(=O)O)cn4C3CC3)CC2)c1`, the growth is 40.9%. Regarding `CSc1nc(N)c(N=Nc2ccc(S(=O)(=O)Nc3nnc(C)s3)cc2)c(=O)[nH]1`, the growth is 93.4%. In the case of `O=C(O)c1occ(Cl)c1Cl`, the growth was 107%. Take `COc1ccc(SC2c3cc(OC)c(OC)cc3Oc3nc(N)c(C#N)c(N)c32)cc1` (stereo not given): the growth is -40.7% (active).

`N#C/C(C(=O)c1ccccc1)=C1/C(=O)Nc2ccccc21`: the growth was 121%. As to `CCOC(=O)C(C)(C#N)C1C=CCCC1` (stereo not given), the growth is 75.6%. Then `Nc1ccc2ccccc2c1-c1c(N)ccc2ccccc12`, with 11.8%.
